“And” between values parts separate entries of the source, which are not always exact repeats. Equal values may be shown once. Records with an inconclusive call do not appear. The source made the active and inactive calls. Unless noted, calls follow the shape of the dose curve; as a rule, active = well fitted curve in the direction sought with a large enough effect; inconclusive = small, poorly fitted or top-dose-only effect, or another doubt; inactive = no such curve, though single readings can be large; an effect the other way counts as inactive or inconclusive.
Legend:
[1] = tested on: PA-1; test: Primary qHTS to identify gynecologic anti-cancer compounds using libraries of approved drugs and bioactive compounds (AID 1345084); details: Gynecologic cancer cell panel viability, ATPlite luminescence, 48 h; series mostly up to 57.5 µM; also: nearly all actives have a fitted effect of over 55% in size; also: potency is read from the fitted curve at half-maximal effect
Outline: (§1)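 Cells, 1,000 per well, were allowed to settle for 16 h at 37 C before compound addition. Five concentrations were tested for 48 h, and viability was read by ATPlite luminescence after 15 min at room temperature.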

[2] = tested on: SKOV3; test: as above; details: Gynecologic cancer cell panel viability, ATPlite luminescence, 48 h; series mostly up to 57.5 µM
Outline: as §1

[3] = tested on: Tov-21-G; test: as above; details: Gynecologic cancer cell panel viability, ATPlite luminescence, 48 h; series mostly up to 57.5 µM
Outline: as §1

[4] = tested on: Tov112D; test: as above; details: Gynecologic cancer cell panel viability, ATPlite luminescence, 48 h; series mostly up to 57.5 µM
Outline: as §1

[5] = Drug repurposing screens with cells derived from glioblastoma tumor samples (AID 1345199); details: GBM patient neurospheres viability, ATP luminescence, 48 h; also: nearly all actives have a fitted effect of over 40% in size; also: potency is read from the fitted curve at half-maximal effect; as to activity, negative = cell killing: % is scaled to controls: 0 for no effect and ±100 for the full control effect
Outline: (§2)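 Four patient lines of CD133+ GBM neurospheres were screened at several concentrations; hits were retested in those lines plus three slower-growing GBM lines, using 48-hour treatment and ATP-based viability.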

[6] = tested on: astro; test: as above; details: viability, ATP luminescence, 48 h; series mostly up to 45.9 µM
Outline: as §2

[7] = qHTS assay to identify inhibitors of the type 1 interferon - major histocompatibility complex class I in skeletal muscle: Counter screen cell viability and HiBit confirmation (AID 1347412); details: iHSKM muscle cells + IFN-b, HiBiT or CellTiter-Glo, 24 h; Potency: HiBiT unless noted; Viability, at 45.9 µM (top of the series); also: potency is read from the fitted curve at half-maximal effect; nearly all actives have a fitted effect of over 60% in size
Outline: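 After 24 h with human IFN-beta (4 ng/ml) and compound titrations (top 46 uM final, 1:3, 12 points), HLA-B HiBit myoblasts were lysed for either Nano-Glo HiBiT luminescence or CellTiter Glo viability on paired plates.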

[8] = qHTS assay for small molecule activators of the human pregnane X receptor (PXR) signaling pathway (AID 720659; call rule not given here; also: 0% is about no effect)
[9] = molecular target: Nuclear receptor subfamily 1 group I member 2 (Rattus norvegicus) (UniProt Q9R1A7); test: qHTS assay for small molecule activators of the rat pregnane X receptor (rPXR) signaling pathway (AID 651751; call rule not given here; also: 0% is about no effect); details: rPXR reporter cells, luciferase (One-Glo), 24 h
Nuclear receptor subfamily 1 group I member 2 (Rattus norvegicus), sequence (Q9R1A7 whole entry, looked up): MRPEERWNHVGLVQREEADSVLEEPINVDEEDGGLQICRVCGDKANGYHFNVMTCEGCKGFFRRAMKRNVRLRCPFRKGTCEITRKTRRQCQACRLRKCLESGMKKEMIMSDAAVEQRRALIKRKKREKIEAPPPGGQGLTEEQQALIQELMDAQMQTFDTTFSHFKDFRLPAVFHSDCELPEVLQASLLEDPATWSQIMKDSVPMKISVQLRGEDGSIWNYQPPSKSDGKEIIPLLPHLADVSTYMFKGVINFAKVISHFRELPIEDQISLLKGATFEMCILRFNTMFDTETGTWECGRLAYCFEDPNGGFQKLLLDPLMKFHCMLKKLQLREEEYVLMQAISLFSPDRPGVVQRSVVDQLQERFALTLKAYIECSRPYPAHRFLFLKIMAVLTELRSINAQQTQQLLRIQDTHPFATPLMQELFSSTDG

[10] = at 45.9 µM (top of the series), tumour line B
[11] = at 45.9 µM (top of the series), tumour line D
[12] = at 46.1 µM (top of the series), tumour line C
[13] = at 46 µM (top of the series), tumour line A

C[C@@H](CN(C)C)CN1c2ccccc2Sc2ccccc21
active: Potency [2] 17.8 µM | Potency ([5]; tumour line A) 8.91 µM
inactive: Potency [1] | Potency [3] | Potency [4] | activity, negative = cell killing ([5]; at 20 µM (top of the series), tumour line C) 31.6% | activity, negative = cell killing ([5]; at 21.2 µM (top of the series), tumour line B) -28.5% | Potency [6]

CCCCCCCCCCCCCCCCOP(=O)([O-])OCC[N+](C)(C)C
active: Potency [3] 25.1 µM
inactive: Potency [1] | Potency [2] | Potency [4] | activity, negative = cell killing [5, 10] -7.15% | activity, negative = cell killing [5, 11] -0.719% | activity, negative = cell killing [5, 12] -5.47% | Potency [6]

C[C@@H]1C[C@H]2[C@@H]3CCC4=CC(=O)C=C[C@]4(C)[C@@]3(F)[C@@H](O)C[C@]2(C)[C@H]1C(=O)CO
inactive: Potency [1] | Potency [2] | Potency [3] | Potency [4] | activity, negative = cell killing [5, 10] -17.3% | activity, negative = cell killing [5, 11] -7.25% | activity, negative = cell killing [5, 12] 1.19% | Potency [6]

CCCSS/C(CCO)=C(\C)N(C=O)Cc1cnc(C)nc1N
active: Potency [6] 22.4 µM
inactive: Potency [1] | Potency [2] | Potency [3] | Potency [4] | activity, negative = cell killing [5, 12] -24.8%

CC(C)n1nc(-c2cc3cc(O)ccc3[nH]2)c2c(N)ncnc21
active: Potency [1] 4.47 µM | Potency [2] 1 µM and 631 nM | Potency [3] 11.2 µM and 4.47 µM | Potency [4] 7.94 µM | Potency [7] 3.52 µM

O=c1[nH]c(=O)n([C@H]2CCCO2)cc1F
inactive: Potency [1] | Potency [3] | Potency [4]

Clc1ccc2c(c1)CCc1cccnc1C2=C1CCNCC1
active: Potency ([5]; tumour line A) 5.01 µM | Potency ([5]; tumour line B) 12.6 µM | Potency ([5]; tumour line D) 20 µM
inactive: Potency [1] | Potency [3] | Potency [4] | activity, negative = cell killing [5, 12] 0.244%

c1ccc(-c2ccc(C(c3ccccc3)n3ccnc3)cc2)cc1 (stereo unspecified)
inactive: Potency [1] | Potency [3] | Potency [4] | activity, negative = cell killing [5, 10] -29.4%
active: Potency ([5]; tumour line A) 3.55 µM | Potency ([5]; tumour line D) 11.2 µM

Cc1cc(N)c2cc(NC(=O)Nc3ccc4nc(C)cc(N)c4c3)ccc2n1
active: Potency [6] 35.5 µM
inactive: Potency [1] | Potency [2] | Potency [4]

Oc1c(Cl)cc(Cl)cc1Sc1cc(Cl)cc(Cl)c1O
inactive: Potency [1] | Potency [2] | Potency [3] | Potency [4] | outcome [8]
active: Potency [6] 10 µM

CC(CCc1ccccc1)NCC(O)c1ccc(O)c(C(N)=O)c1 (stereo unspecified)
inactive: Potency [1] | Potency [2] | Potency [4] | activity, negative = cell killing [5, 10] -24.2% | activity, negative = cell killing [5, 11] -11.2% | activity, negative = cell killing [5, 12] -24% | Potency [6]

O=C(CCN1CCC(c2ccccc2)C1)c1ccc2c(c1)OCCO2 (stereo unspecified)
inactive: Potency [1] | Potency [3] | Potency [4]

CC(C)(C)NC(=O)[C@@H]1CN(Cc2cccnc2)CCN1C[C@@H](O)C[C@@H](Cc1ccccc1)C(=O)N[C@H]1c2ccccc2C[C@H]1O
inactive: Potency [1] | Potency [3] | Potency [4]

Oc1ccc(Cl)c2cccnc12
inactive: Potency [1] | Potency [2] | Potency [3] | Potency [4] | activity, negative = cell killing [5, 12] -0.921% | Potency [6]

CN(C/C=C/c1ccccc1)Cc1cccc2ccccc12
inactive: Potency [1] | Potency [3] | Potency [4] | activity, negative = cell killing [5, 10] -26.7% | activity, negative = cell killing [5, 11] -18.5% | activity, negative = cell killing [5, 12] -27.1% | Potency [6]

OC[C@H]1O[C@@H](n2cnc3c(=S)nc[nH]c32)[C@H](O)[C@@H]1O
inactive: Potency [2] | activity, negative = cell killing [5, 10] -25.4% | Potency [6]
active: Potency [1] 5.01 µM | Potency [3] 0.891 µM | Potency ([5]; tumour line A) 1.41 µM

CCCCC1=NC2(CCCC2)C(=O)N1Cc1ccc(-c2ccccc2-c2nn[nH]n2)cc1
inactive: Potency [1] | Potency [3] | Potency [4] | activity, negative = cell killing [5, 10] -9.67% | activity, negative = cell killing [5, 11] -0.133% | activity, negative = cell killing [5, 13] -12.9% | activity, negative = cell killing [5, 12] 8.98% | Potency [6]

CCOC(=O)COc1ccc2c(C)c(CCN(CC)CC)c(=O)oc2c1Cl
inactive: Potency [1] | Potency [4] | activity, negative = cell killing [5, 10] -13.9% | activity, negative = cell killing [5, 12] -21.4% | Potency [6]
active: Potency [2] 15.8 µM | Potency ([5]; tumour line A) 11.2 µM

CC(C)=CCC1C(=O)N(c2ccccc2)N(c2ccccc2)C1=O
inactive: Potency [1] | Potency [2] | Potency [3] | Potency [4] | activity, negative = cell killing [5, 12] 3.79% | Potency [6]

C[n+]1c2cc(N)ccc2cc2ccc(N)cc21 (tested in a mixture with another compound)
active: Potency [1] 5.01 µM | Potency [2] 12.6 µM | Potency [3] 28.2 µM | Potency ([5]; tumour line A) 35.5 µM | Potency ([5]; tumour line B) 11.2 µM | Potency ([5]; tumour line D) 5.01 µM
inactive: activity, negative = cell killing [5, 12] -16%

C=C(CC)C(=O)c1ccc(OCC(=O)O)c(Cl)c1Cl
inactive: Potency [1] | Potency [2] | activity, negative = cell killing [5, 12] 1.71% | max response [9] -15% | outcome [8]

C=CCc1ccc(O)c(OC)c1
inactive: Potency [1] | Potency [3] | Potency [4] | activity, negative = cell killing [5, 10] -13.4% | activity, negative = cell killing [5, 11] 1.72% | activity, negative = cell killing [5, 13] -22.5% | activity, negative = cell killing [5, 12] 5.7% | Potency [6] | max response [9] -0.084% and 3.11% | outcome [8]

— PubChem BioAssay (NCATS)
